Results reported in PubChem BioAssay (NCI).
Compounds without any hit were thinned out: in the full panel of roughly 79,000, 15% have a hit. Unmarked numbers belong to inactive results. Activity calls are given as the source filed them. Cut-off read from the data, not from the text of the source: active = growth inhibition above about 70%; inactive = the rest.

Columns and labels:
[1] = NCI Yeast Anticancer Drug Screen. Data for the rad50 strain (AID 155);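 note: 0% = growth of vehicle-only cultures of the same strain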; conditions: S. cerevisiae rad50 strain growth inhibition; at 50.0 µM; hits give high values
In short: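 Compounds were tested on a yeast strain with an engineered DNA damage repair alteration; the reported value is growth inhibition normalised to vehicle treatment.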

[2] = NCI Yeast Anticancer Drug Screen. Data for the mec2-1 strain (AID 157); conditions: S. cerevisiae mec2-1 strain, at 50.0 µM, hits give high values
In short: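 Growth inhibition is read against vehicle-treated controls after compound exposure of the mec2-1 yeast strain, which is defective in DNA damage repair or cell cycle control.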

[3] = NCI Yeast Anticancer Drug Screen. Data for the sgs1 mgt1 strain (AID 161);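 note: 0% = growth of cultures given vehicle only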; conditions: S. cerevisiae sgs1 mgt1 strain, at 50.0 µM, hits give high values
In short: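 Yeast cells carrying a defined DNA-repair defect were exposed to test compounds. Growth inhibition was measured relative to vehicle-treated controls.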

[4] = NCI Yeast Anticancer Drug Screen. Data for the cln2 rad14 strain (AID 165);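 note: 0% = growth equal to vehicle treated cultures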; conditions: S. cerevisiae cln2 rad14 strain, at 50.0 µM, hits give high values
In short: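 Growth inhibition, relative to vehicle-treated controls, is the read-out. The test organism is a yeast strain with defined genetic alterations, cln2 rad14.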

[5] = NCI Yeast Anticancer Drug Screen. Data for the bub3 strain (AID 167); conditions: S. cerevisiae bub3 mutant strain, at 50.0 µM, hits give high values
In short: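 Growth of a checkpoint-deficient yeast mutant is measured after compound exposure. Values represent inhibition relative to vehicle.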

[6] = NCI Yeast Anticancer Drug Screen. Data for the mlh1 rad18 strain (AID 175); conditions: S. cerevisiae mlh1 rad18 strain growth inhibition; at 50.0 µM; hits give high values
In short: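 Cells of a genetically altered yeast strain, deficient in DNA damage repair, were treated with compound. Their growth was then compared with that of vehicle-treated cultures to give inhibition.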

CN(C)CSCCO
growth inhibition [1]: -2.8%
growth inhibition [2]: -1.5%
growth inhibition [3]: -5.7%
growth inhibition [4]: -14.8%
growth inhibition [5]: -5.1%
growth inhibition [6]: 0.45%

Nc1cc(=O)n(C2OC(CO)C(O)C2O)cn1 (configuration not stated)
growth inhibition [1]: 6.85%
growth inhibition [2]: -8.35%
growth inhibition [3]: -0.3%
growth inhibition [4]: -39.4%
growth inhibition [5]: -19.4%
growth inhibition [6]: 8.05%

CCOC(=O)/C(C#N)=N/Nc1ccc(S(=O)(=O)NC(C)=O)cc1
growth inhibition [1]: -16.6%
growth inhibition [2]: -10.5%
growth inhibition [3]: 5.8%
growth inhibition [4]: 11.5%
growth inhibition [5]: -2.95%
growth inhibition [6]: -4.4%

Nc1ccccc1OCC(=O)Nc1c(N)ncnc1N
growth inhibition [1]: 0.4%
growth inhibition [2]: -6.35%
growth inhibition [3]: 6.85%
growth inhibition [4]: 2.95%
growth inhibition [5]: 5.9%
growth inhibition [6]: -3.8%

COC1OC(COS(=O)(=O)c2ccc(C)cc2)C(OS(=O)(=O)c2ccc(C)cc2)C1OCc1ccccc1 (configuration not stated)
growth inhibition [1]: -2.35%
growth inhibition [2]: 2.85%
growth inhibition [3]: 3.9%
growth inhibition [4]: -15.7%
growth inhibition [5]: -0.65%
growth inhibition [6]: -1.4%

CCCCCCC(C)C(CC)(C(=O)OCC)C(=O)OCC (configuration not stated)
growth inhibition [1]: -16.1%
growth inhibition [2]: 6.55%
growth inhibition [3]: -0.2%
growth inhibition [4]: 12.1%
growth inhibition [5]: -14.3%
growth inhibition [6]: 7.65%

NC(=O)CC1CCCCC1
growth inhibition [1]: 8.3%
growth inhibition [2]: -9%
growth inhibition [3]: -7.05%
growth inhibition [4]: 7.35%
growth inhibition [5]: 17.2%
growth inhibition [6]: -8.55%

CN(C)CCNc1ccc(CO)c2sc3ccc(O)cc3c(=O)c12
growth inhibition [1]: 11.4%
growth inhibition [2]: -3.65%
growth inhibition [3]: 12.1%
growth inhibition [4]: -32%
growth inhibition [5]: 12.2%
growth inhibition [6]: -9.25%

N#CC[N+]1(Cc2ccccn2)CCCC1
growth inhibition [1]: -4.5%
growth inhibition [2]: -2.05%
growth inhibition [3]: -13.8%
growth inhibition [4]: 6.4%
growth inhibition [5]: -2.5%
growth inhibition [6]: -7.8%

COc1cc(C(c2ccc3c(c2)OCO3)N2C(=O)CCC2C(=O)O)cc(OC)c1OC (configuration not stated)
growth inhibition [1]: -14.1%
growth inhibition [2]: -15.6%
growth inhibition [3]: -18.8%
growth inhibition [4]: -11.7%
growth inhibition [5]: -7.8%
growth inhibition [6]: -10.2%

O=C1/C(=C/c2ccc([N+](=O)[O-])cc2)CCCc2ccccc21
growth inhibition [1]: 11.1%
growth inhibition [2]: 6.8%
growth inhibition [3]: 22.9%
growth inhibition [4]: -22.3%
growth inhibition [5]: -0.95%
growth inhibition [6]: 21.9%

Cc1nn2c(c1C#N)NNc1c-2sc(=N)nnc1=O
growth inhibition [1]: -1.6%
growth inhibition [2]: 0.5%
growth inhibition [3]: 13.5%
growth inhibition [4]: -4.4%
growth inhibition [5]: -9.4%
growth inhibition [6]: 15.6%

CCNN(CC)C(N)=O
growth inhibition [1]: 5.2%
growth inhibition [2]: -5%
growth inhibition [3]: 0.4%
growth inhibition [4]: 7.6%
growth inhibition [5]: -13.2%
growth inhibition [6]: -1.25%

O=C(c1ccc(Br)cc1)C1SC2(C(=O)c3ccc(Br)cc3)SC(C(=O)c3ccc(Br)cc3)C(C(=O)c3ccc(Br)cc3)SC2(C(=O)c2ccc(Br)cc2)SC1C(=O)c1ccc(Br)cc1 (configuration not stated)
growth inhibition [1]: -8.8%
growth inhibition [2]: 3.75%
growth inhibition [3]: -17.4%
growth inhibition [4]: -11.9%
growth inhibition [5]: -2.95%
growth inhibition [6]: -24.4%

c1cc2c3c(cccc3c1)-c1nc3c(ccc4ccccc43)nc1-2
growth inhibition [1]: -0.15%
growth inhibition [2]: 22.8%
growth inhibition [3]: 19.6%
growth inhibition [4]: 11.6%
growth inhibition [5]: 10.4%
growth inhibition [6]: 12.3%

COc1ccc(CNc2ccccc2)cc1
growth inhibition [1]: -2%
growth inhibition [2]: 11.8%
growth inhibition [3]: 3.65%
growth inhibition [4]: 10.6%
growth inhibition [5]: -4.05%
growth inhibition [6]: -9.4%

CC/C(=C\c1ccccc1OC)c1ccncc1
growth inhibition [1]: 14.2%
growth inhibition [2]: -0.1%
growth inhibition [3]: 30.4%
growth inhibition [4]: 12.2%
growth inhibition [5]: 36.6%
growth inhibition [6]: 1.55%

COc1ccc(/C=C2\C(=O)N(C(=O)Cc3ccccc3)N=C2C)cc1OC
growth inhibition [1]: -20.3%
growth inhibition [2]: -20.2%
growth inhibition [3]: -59.1%
growth inhibition [4]: -16.8%
growth inhibition [5]: -12.4%
growth inhibition [6]: -42.6%

COc1ccc(C(=O)/C=C/c2ccc(OCCSCCCCCCCCCCSCCOc3ccc(/C=C/C(=O)c4ccc(OC)c(OC)c4)cc3)cc2)cc1OC
growth inhibition [1]: -44.4%
growth inhibition [2]: -26.1%
growth inhibition [3]: -28.2%
growth inhibition [4]: -6.35%
growth inhibition [5]: -29.6%
growth inhibition [6]: -53.6%

Cc1ccc(N=C=O)cc1N1C(=O)N(c2cc(N=C=O)ccc2C)C1=O
growth inhibition [1]: -41.5%
growth inhibition [2]: -55%
growth inhibition [3]: -48%
growth inhibition [4]: -139%
growth inhibition [5]: -10.5%
growth inhibition [6]: -60.4%

COc1ccc(CCCCl)c(C2=NCCc3cc(OC)c(OC)cc32)c1
growth inhibition [1]: 19.6%
growth inhibition [2]: 2.4%
growth inhibition [3]: -37.8%
growth inhibition [4]: -6.1%
growth inhibition [5]: -37.8%
growth inhibition [6]: 0.9%

O=c1nc(-c2ccccc2)cc(Cc2ccc3ccccc3n2)[nH]1
growth inhibition [1]: 30.1%
growth inhibition [2]: 25.8%
growth inhibition [3]: 26.1%
growth inhibition [4]: -29.8%
growth inhibition [5]: 47%
growth inhibition [6]: 28.9%

CN(C=O)c1ccc([N+](=O)[O-])cc1
growth inhibition [1]: 7.1%
growth inhibition [2]: -6.5%
growth inhibition [3]: -7.15%
growth inhibition [4]: 5.7%
growth inhibition [5]: 1.4%
growth inhibition [6]: -3.4%

C=C(c1ccccc1)c1cccc2ccccc12
growth inhibition [1]: -2.45%
growth inhibition [2]: 3.45%
growth inhibition [3]: -4.9%
growth inhibition [4]: 19.9%
growth inhibition [5]: -11.7%
growth inhibition [6]: 6.55%

CCC(C)(O)c1cnc(CC(C)C)c(=O)n1O (configuration not stated)
growth inhibition [1]: 55.5%
growth inhibition [2]: 32.9%
growth inhibition [3]: 43.3%
growth inhibition [4]: 38.7%
growth inhibition [5]: 38.4%
growth inhibition [6]: 52.2%

NC(=O)CC(N)C(N)=O (configuration not stated)
growth inhibition [1]: -8.25%
growth inhibition [2]: -33.1%
growth inhibition [3]: -47.8%
growth inhibition [4]: 13.2%
growth inhibition [5]: -18.3%
growth inhibition [6]: -3.25%

CCCCCC#CC1OC1(C)C (configuration not stated)
growth inhibition [1]: -2.1%
growth inhibition [2]: -8.05%
growth inhibition [3]: -2.8%
growth inhibition [4]: -27%
growth inhibition [5]: 5.95%
growth inhibition [6]: -12.2%

CCOc1ccccc1Br
growth inhibition [1]: -2.05%
growth inhibition [2]: 8.65%
growth inhibition [3]: -2.05%
growth inhibition [4]: -9.8%
growth inhibition [5]: 1%
growth inhibition [6]: -38.2%

CCN(CC)c1ccc(NC(C)=O)c(C)c1
growth inhibition [1]: -16.2%
growth inhibition [2]: 21.1%
growth inhibition [3]: 9.65%
growth inhibition [4]: -15.8%
growth inhibition [5]: 18.1%
growth inhibition [6]: 3.3%

CCCCCCC1OCCC(C)O1 (configuration not stated)
growth inhibition [1]: 7.6%
growth inhibition [2]: 5.95%
growth inhibition [3]: 16.9%
growth inhibition [4]: -10.3%
growth inhibition [5]: -22.4%
growth inhibition [6]: 12.9%

CN(C)CCNc1ccc(NCCN(C)C)c2c1C(=O)c1ncsc1C2=O
growth inhibition [1]: -8.15%
growth inhibition [2]: -0.8%
growth inhibition [3]: 14.2%
growth inhibition [4]: 8.35%
growth inhibition [5]: 2.1%
growth inhibition [6]: -16.8%

NC(=S)N/N=C/c1ccc(F)cn1
growth inhibition [1]: 22.9%
growth inhibition [2]: 58.4%
growth inhibition [3]: -1.5%
growth inhibition [4]: -63.9%
growth inhibition [5]: -5.4%
growth inhibition [6]: 11.9%

CN(C)CCN(C=O)CCN(C)C
growth inhibition [1]: 9.85%
growth inhibition [2]: 3.95%
growth inhibition [3]: 4.5%
growth inhibition [4]: -9.1%
growth inhibition [5]: 0.6%
growth inhibition [6]: -0.2%

C[N+](C)(C)C(C1=CCCC1=O)c1ccccc1 (configuration not stated)
growth inhibition [1]: 50%
growth inhibition [2]: 43.3%
growth inhibition [3]: 3.7%
growth inhibition [4]: 26.9%
growth inhibition [5]: 30.3%
growth inhibition [6]: 43.6%

CCOCCOc1nc(C)cc(C)c1C#N
growth inhibition [1]: -30.9%
growth inhibition [2]: -41.5%
growth inhibition [3]: -8.05%
growth inhibition [4]: -6.4%
growth inhibition [5]: -29.5%
growth inhibition [6]: -20.9%

ClCCOCOc1ccc2ccccc2c1
growth inhibition [1]: 29.6%
growth inhibition [2]: 23.9%
growth inhibition [3]: 43.6%
growth inhibition [4]: 16.7%
growth inhibition [5]: 26.6%
growth inhibition [6]: 26.9%

CN(C=C(c1ccccc1)c1ccccc1)c1ccccc1
growth inhibition [1]: -15.6%
growth inhibition [2]: -7.85%
growth inhibition [3]: 2.2%
growth inhibition [4]: -21.6%
growth inhibition [5]: -12.8%
growth inhibition [6]: -32.6%

CN(C)c1ccc(/C=C/C=C/C(=O)c2ccccc2)cc1
growth inhibition [1]: -5.35%
growth inhibition [2]: 16.2%
growth inhibition [3]: -0.1%
growth inhibition [4]: 5.55%
growth inhibition [5]: -13.8%
growth inhibition [6]: -7.4%

O=C(NC(c1ccccc1)C(Cl)(Cl)c1ccccc1)c1ccccc1 (configuration not stated)
growth inhibition [1]: 21.8%
growth inhibition [2]: -7.5%
growth inhibition [3]: 6.4%
growth inhibition [4]: -0.2%
growth inhibition [5]: 22.9%
growth inhibition [6]: 23.3%

N=C1C=Cc2ccccc2/C1=N/N=c1/ccccn1O
growth inhibition [1]: 72.2% (active)
growth inhibition [2]: 91.6% (active)
growth inhibition [3]: 73.5% (active)
growth inhibition [4]: 51.7%
growth inhibition [5]: 98.3% (active)
growth inhibition [6]: 78.2% (active)

C=C(C)CNC(=S)N(N)c1ccc(OC)cc1
growth inhibition [1]: 39.5%
growth inhibition [2]: 9.75%
growth inhibition [3]: 16.6%
growth inhibition [4]: -2.2%
growth inhibition [5]: 12.4%
growth inhibition [6]: 36.1%

CCCOc1ccc(/C=C\c2cc(OC)c(OC)c(OC)c2)cc1
growth inhibition [1]: 0.85%
growth inhibition [2]: 3.9%
growth inhibition [3]: -2.05%
growth inhibition [4]: 3.4%
growth inhibition [5]: 10.1%
growth inhibition [6]: 43.5%
